# Compound activity as filed in PubChem.
# Sm TGR block: blocks Schistosoma mansoni thioredoxin glutathione reductase; Potency, µM (doses to about 114 µM), inactives show top-dose activity change, negative = inhibition, usual class: inhibitors; hit rate 3% among 360,000; Q962Y6; purified TGR, DTNB reduction, TNB absorbance 405 nm; active = well fitted inhibition curve with a large enough effect; inconclusive = small, poorly fitted or top-dose-only effect; inactive = no such curve, though single readings can be large or run the other way; also: potency is read from the fitted curve at half-maximal effect; % is scaled to controls: 0 for no effect and ±100 for the full control effect; nearly all actives have a fitted effect of over 60% in size
#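 First, TGR (20 nM dispensed) and NADPH were mixed with compound. Second, a 15 min room-temperature incubation followed. Third, further NADPH and then DTNB were added to start the reaction. Finally, TNB absorbance was monitored kinetically.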
# Shiga toxin inh: Shiga toxin inhibition; inhibition, % at 38.7 µM; AID 2315; hit rate 9.2% among 290,000; Vero cells, Shiga toxin protein synthesis inhibition reporter; in the data active = inhibition mostly above about 28%, no sharp cut-off; inactive = mostly below about 43%; also: 0% is about no effect
# CHX counter: counter-screen hit for Shiga toxin inhibitors, cycloheximide | cell reporter, cycloheximide protein synthesis inhibition counterscreen | max response, % | hit rate 12% among 300,000; in the data active = max response mostly above about 13%, no sharp cut-off; inactive = mostly below about 14%; also: read at 38.3 µM for the half of the compounds with a filed dose; 0% is about no effect
# FMDV antiviral: foot and mouth disease virus antiviral activity. FMDV antiviral cell-based qHTS. Potency, µM (titrated, usually from 57.9 µM), inactives show at the top dose activity change, negative = inhibition, actives largely listed as inhibitors. hit rate 1.2% among 410,000; calls by dose curve; tested in HEK293T cells; also: read-out not given here; potency is read from the fitted curve at half-maximal effect; % is scaled to controls: 0 for no effect and ±100 for the full control effect; nearly all actives have a fitted effect of over 45% in size
# * = called active by the depositor; ? = inconclusive; nt = no result shown; + = active, no number. Sampled rows, rich in hits. Any-hit rate of the full collection: about 12%.
SMILES,Sm TGR block,Shiga toxin inh,CHX counter,FMDV antiviral
C#CCSc1nnc(CNS(=O)(=O)c2ccc(Br)cc2)n1C,10µM*,-3,-1,10%
O=C(C1COc2ccccc2O1)N1CCCC1 (centres undefined),1%,20,15,-15%
Nc1cc(=O)[nH]c(SCC(=O)Nc2ccccc2Sc2ccc(Cl)cc2)n1,6%,5,1,?
CN1C(=O)c2ccc(NC(=O)c3ccc(Cl)cc3Cl)cc2C1=O,16%,14,22*,30%
O=C(N/N=C/c1ccc(F)cc1)c1cccc(NC(=O)c2ccccc2Cl)c1,3%,36*,20*,6%
O=C(CCC(=O)NNC(=O)Nc1ccc(Cl)cc1)NCc1ccccc1,?,-23,-4,19%
Cc1cccc(Cn2c(-c3ccc[nH]c3=O)nc3ccccc32)c1,-1%,3,2,-18%
COc1ccc(/C=C/C(=O)CC(=O)/C=C/c2cccc(O)c2OC)cc1O,nt,22,13,-3%
O=S(=O)(Nc1nc2ccccc2nc1Cl)c1ccc(Cl)cc1,?,20,-2,-14%
CCOc1ccccc1NC(=O)CSc1c(C)cnc2c1c(=O)n(C)c(=O)n2C,-3%,nt,nt,?
O=C(NCc1ccco1)c1ccc2c(c1)OCCO2,-20%,26*,24*,16%
CN(Cc1nccs1)C(=O)c1cc(COc2cccc3cnccc23)on1,-25%,-6,5,?
O=C1/C(=C\c2ccccc2)C[C@@]2(O)[C@H]3Cc4ccc(O)c5c4[C@@]2(CCN3CC2CC2)[C@@H]1O5,nt,nt,nt,22µM*
O=C(N/N=C/c1ccc(O)c([N+](=O)[O-])c1)c1ccncc1,-5%,-11,1,-17%
CCOC(=O)C1C(C(=O)OC)=C(c2ccc(F)cc2)c2ccc(OC)cc2N1S(=O)(=O)C(F)(F)F (centres undefined),nt,28,6,nt
O=c1oc2ccccc2cc1-c1cn2cc(Cc3ccc(Cl)cc3)sc2n1,-10%,nt,nt,58%
O=C(Nc1ccc(N2CCN(C(=O)c3ccco3)CC2)c(Cl)c1)c1cccnc1,-4%,-29,-2,-23%
O=C(Nc1nccs1)c1cc2sccc2n1Cc1ccc(F)cc1,0%,28,18*,20%
Clc1cccc(CN2CCCCCC2)c1,104%,2,-2,-1%
CCOC(=O)c1scc(-c2ccc(C)cc2)c1S(=O)(=O)N1CCN(c2ccccc2)CC1,1%,nt,nt,10%
CCN(CC)CCn1c(SCC(=O)NCc2ccco2)nc2c(sc3ccccc32)c1=O,32µM*,27,1,-16%
COc1cc(/C=N/NC(=O)C23CC4CC(CC(C4)C2)C3)cc(Br)c1O,-18%,26*,4,-4%
O=S(=O)(Nc1nc2ccccc2nc1N1CCc2ccccc2C1)c1ccc(Cl)cc1,-12%,25*,71*,9%
COc1ccccc1NC(=O)Cc1coc2cc(C)ccc12,0%,24,24*,33%
Cc1cccc(/C=N/NC(=O)c2cccc(NC(=O)c3ccccc3)c2)n1,15%,27,14*,8%
SMILES,Sm TGR block,Shiga toxin inh,CHX counter,FMDV antiviral
Cc1c2ccccc2nc2c(F)c(NC(C)C)c(F)c(F)c12,-34%,55*,45*,56%
CCOC(=O)N1N=C(c2ccc(OC)cc2)CC1(O)C(F)(F)F (centres undefined),9%,49*,42*,19%
CC12CCC=CC1C(c1ccc(F)c(Br)c1)N(Cc1ccccc1)C2=O (centres undefined),nt,-3,2,nt
Cn1c2ccccc2c(=O)c2ccc(-c3ccc4c(c3)OCO4)cc21,-20%,46*,31*,-1%
CC(=O)Nc1ccc(/C=N/N2CCCCC2)cc1,3%,116*,44*,34%
COc1ccc(/C=N\NC(=O)c2sccc2C)cc1Cn1nc(C)cc1C,0%,105*,42*,-14%
CC(=O)N(C)c1ccc(NC(=O)Cc2cccs2)cc1,-12%,nt,18*,62%
CCCCc1nc2cc(C(=O)N3CCCC(OCCC)C3)ccc2o1 (centres undefined),0%,103*,48*,-2%
N#Cc1ccsc1NC(=O)CSc1nnc(-c2ccccc2)o1,-3%,87*,31*,30%
O=C(COC(=O)/C=C/c1cccc(F)c1)NC1CCCCCC1,nt,nt,nt,-7%
Cn1c(-c2ccc(S(=O)(=O)N3CCCC3)cc2)csc1=Nc1ccc(Cl)c(Cl)c1,8.9µM*,nt,nt,0%
S=C(c1ccc(Cl)cc1)N1CCOCC1,6%,-13,-5,1%
COc1ccc(S(=O)(=O)Cc2ccc(C(=O)NCc3ccco3)o2)cc1,40µM*,-16,-6,-24%
Nc1nc2c(F)cccc2s1,-2%,-12,10,5%
Cc1ccc2scc(N3CCN(c4ccccc4)CC3)c(=O)c2c1,2%,nt,nt,0%
O=C(c1cccn1-c1nnc(N2CCCCC2)s1)N1CCN(c2ccc(Cl)cc2)CC1,11%,nt,nt,-28%
Cc1oc2ncn(C)c(=O)c2c1C(=O)NCCCN(Cc1ccccc1)C(C)C,10%,nt,nt,?
O=C(/C=C/c1ccco1)Nc1cccnc1Cl,5.6µM*,157*,46*,47%
O=[N+]([O-])c1cc(F)c2cccnc2c1O,3.2µM*,19,2,-13%
CC1=C(C(=O)Nc2ccccc2)C(c2ccncc2)n2nc(SCc3ccccc3F)nc2N1 (centres undefined),1%,nt,nt,-10%
CC(Nc1ccc2c(c1)OCCO2)C(=O)Nc1ccc2c(c1)OCO2 (centres undefined),-7%,36,18,-19%
Cc1ccccc1N1C(=O)CC(Sc2nnc(-c3ccccc3)o2)C1=O (centres undefined),2.8µM*,10,19*,-26%
CSC[C@@H]1NC(=S)N(c2ccc(C)cc2)C1=O,-1%,-5,-1,11µM*
COCCC1CCCCN1C(=O)c1cc(COc2cccc(C(C)=O)c2)on1 (centres undefined),-21%,76*,34*,-5%
Cc1ccc2nc(CN3CCN(S(=O)(=O)c4ccccc4)CC3)oc2c1,1%,nt,nt,-14%
SMILES,Sm TGR block,Shiga toxin inh,CHX counter,FMDV antiviral
O=C1CSC(=S)N1/N=C/c1cccnc1,6.3µM*,-9,-2,-1%
CC1CCCC(NC(=S)Nc2ccc(SC(F)F)cc2)C1C (centres undefined),1%,36,25*,-27%
CCC(=O)Nc1ccc(C)cc1-c1nc2ccccc2n(C(C)C(=O)Nc2ccccc2CC)c1=O (centres undefined),-1%,nt,nt,?
CC(=NC(C)C)C1=C(O)CCC1=O,-4%,2,2,0%
O=C(OCC#CCSc1nnc(-c2ccc(Br)cc2)o1)c1ccco1,?,47*,19*,17%
CCOC(=O)CSc1nc2ccc(N)cc2s1,10%,60,35,36%
Cc1ccc(COc2ccc(/C=N/O)cc2)cc1,-7%,87*,43*,13%
Cc1ccc(-n2ncc3c(NCc4ccccc4)ncnc32)cc1Cl,-1%,nt,nt,32%
CCOC(=O)c1c(S(=O)(=O)NCC(=O)Nc2cc(C)ccn2)c(C)n(C)c1C,-3%,42,13*,19%
Cc1ccc(-c2c(C(=O)N3CCN(c4cccc(C)c4)C(C)C3)oc(=O)c3ccccc23)cc1 (centres undefined),10%,nt,nt,?
